# Reference: paper PMC7862700, “An all-to-all approach to the identification of sequence-specific readers for epigenetic DNA modifications on cytosine”
# How the values were obtained:
# Test in all cases: DAPPL (digital affinity profiling via proximity ligation, sequencing); 10 mM Tris-HCl pH 7.5, 50 mM NaCl, 1 mM DTT, 4% glycerol, room temperature, 30 min; GST-TFs on glutathione beads, 16-mer random dsDNA library, 0.1% formaldehyde crosslink after washing; high values mean tight binding
# [1] = biological target: T1, FEV (Homo sapiens, UniProt Q99581 1-238); settings: protein: recombinant; tags: N-terminal GST; dsDNA, one strand shown
# T1 sequence: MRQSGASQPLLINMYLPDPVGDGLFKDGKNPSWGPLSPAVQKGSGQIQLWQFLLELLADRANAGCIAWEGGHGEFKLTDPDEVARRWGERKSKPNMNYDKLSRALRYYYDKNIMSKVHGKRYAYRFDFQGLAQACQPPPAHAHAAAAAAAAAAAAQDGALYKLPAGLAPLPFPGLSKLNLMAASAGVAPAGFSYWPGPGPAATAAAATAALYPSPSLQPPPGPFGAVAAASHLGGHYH
# In short: (§1)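 Binding signal is each hexamer's read frequency for a factor divided by its frequency in the tag-only sample. The factors were GST-fused human transcription factors from yeast, captured on glutathione beads, DNA-barcoded and pooled with that sample. Pools were incubated with 200 nmole of a random double-stranded 16-mer DNA library in Tris/NaCl/DTT/glycerol buffer at room temperature for 30 min, then washed, crosslinked with 0.1% formaldehyde, proximity-ligated with BsaI/T4 ligase (1 h, 37 °C), PCR-amplified and sequenced on an Illumina NextSeq500.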
# [2] = biological target: ETV5 (Homo sapiens, UniProt P41161 1-510); settings: protein: recombinant; tags: N-terminal GST; dsDNA, one strand shown
# ETV5, sequence (P41161 whole entry): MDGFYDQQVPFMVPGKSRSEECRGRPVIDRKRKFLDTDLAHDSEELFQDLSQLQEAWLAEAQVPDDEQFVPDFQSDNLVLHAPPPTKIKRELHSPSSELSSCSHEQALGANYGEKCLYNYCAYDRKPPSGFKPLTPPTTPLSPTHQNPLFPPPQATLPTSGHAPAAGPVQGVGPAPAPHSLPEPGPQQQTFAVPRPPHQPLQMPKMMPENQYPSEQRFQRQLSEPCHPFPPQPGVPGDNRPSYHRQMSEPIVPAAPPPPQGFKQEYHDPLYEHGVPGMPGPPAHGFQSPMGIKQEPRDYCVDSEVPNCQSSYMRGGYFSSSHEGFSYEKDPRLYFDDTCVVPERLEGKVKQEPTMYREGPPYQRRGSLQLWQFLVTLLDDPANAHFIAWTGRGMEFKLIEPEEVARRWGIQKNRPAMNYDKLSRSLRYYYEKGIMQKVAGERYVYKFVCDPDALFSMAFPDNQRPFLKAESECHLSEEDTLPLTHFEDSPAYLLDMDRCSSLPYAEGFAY
# In short: as §1
# [3] = biological target: HSF1 (Homo sapiens, UniProt Q00613 1-529); settings: protein: recombinant; tags: N-terminal GST; chain copies: 3; dsDNA, one strand shown
# HSF1, sequence (Q00613 whole entry): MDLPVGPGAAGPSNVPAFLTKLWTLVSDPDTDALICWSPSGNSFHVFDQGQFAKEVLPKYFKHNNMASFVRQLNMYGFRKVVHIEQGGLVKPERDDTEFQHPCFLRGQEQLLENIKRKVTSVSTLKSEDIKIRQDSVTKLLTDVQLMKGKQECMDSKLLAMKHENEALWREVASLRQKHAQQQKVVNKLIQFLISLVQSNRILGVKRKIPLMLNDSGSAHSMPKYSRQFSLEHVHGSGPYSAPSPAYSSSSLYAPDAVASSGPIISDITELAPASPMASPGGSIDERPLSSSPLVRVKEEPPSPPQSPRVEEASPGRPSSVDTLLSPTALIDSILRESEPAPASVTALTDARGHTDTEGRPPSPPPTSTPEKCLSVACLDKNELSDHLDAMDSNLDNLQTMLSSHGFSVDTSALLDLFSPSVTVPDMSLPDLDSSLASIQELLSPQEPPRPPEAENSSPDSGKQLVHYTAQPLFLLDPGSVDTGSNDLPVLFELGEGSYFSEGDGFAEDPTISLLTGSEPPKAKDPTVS
# In short: as §1
# [4] = biological target: T2, SPIC (Homo sapiens, UniProt Q8N5J4 1-248); settings: protein: recombinant; tags: N-terminal GST; dsDNA, one strand shown
# T2 sequence: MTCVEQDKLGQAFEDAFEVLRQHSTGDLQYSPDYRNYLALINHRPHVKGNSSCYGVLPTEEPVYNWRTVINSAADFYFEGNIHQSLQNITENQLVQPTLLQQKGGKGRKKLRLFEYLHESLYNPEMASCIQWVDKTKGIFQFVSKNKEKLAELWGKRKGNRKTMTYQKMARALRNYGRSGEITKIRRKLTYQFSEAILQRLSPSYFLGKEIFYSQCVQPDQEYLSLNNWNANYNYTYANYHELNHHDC
# In short: as §1
# [5] = biological target: ELF4 (Homo sapiens, UniProt Q99607 1-663); settings: protein: recombinant; tags: N-terminal GST; dsDNA, one strand shown
# ELF4, sequence (Q99607 whole entry): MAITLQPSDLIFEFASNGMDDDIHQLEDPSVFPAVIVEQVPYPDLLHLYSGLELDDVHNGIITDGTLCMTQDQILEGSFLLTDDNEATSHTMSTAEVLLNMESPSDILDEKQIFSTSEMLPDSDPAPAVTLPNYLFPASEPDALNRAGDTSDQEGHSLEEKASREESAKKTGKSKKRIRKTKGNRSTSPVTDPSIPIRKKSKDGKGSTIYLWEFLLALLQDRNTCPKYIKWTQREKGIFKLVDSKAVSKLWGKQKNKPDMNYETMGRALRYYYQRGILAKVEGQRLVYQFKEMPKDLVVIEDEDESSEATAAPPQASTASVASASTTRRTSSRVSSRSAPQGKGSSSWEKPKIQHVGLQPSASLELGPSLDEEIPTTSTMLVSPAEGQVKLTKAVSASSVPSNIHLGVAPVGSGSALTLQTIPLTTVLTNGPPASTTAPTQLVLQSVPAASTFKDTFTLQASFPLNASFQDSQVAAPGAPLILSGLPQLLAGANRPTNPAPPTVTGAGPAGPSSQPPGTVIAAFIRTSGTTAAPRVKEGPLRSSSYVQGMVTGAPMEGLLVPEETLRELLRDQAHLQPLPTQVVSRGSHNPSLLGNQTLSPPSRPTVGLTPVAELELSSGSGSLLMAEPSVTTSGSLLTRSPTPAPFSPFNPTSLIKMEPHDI
# In short: as §1
# [6] = biological target: T3, ELK4 (Homo sapiens, UniProt P28324-2 1-405); settings: protein: recombinant; tags: N-terminal GST; dsDNA, one strand shown
# T3 sequence: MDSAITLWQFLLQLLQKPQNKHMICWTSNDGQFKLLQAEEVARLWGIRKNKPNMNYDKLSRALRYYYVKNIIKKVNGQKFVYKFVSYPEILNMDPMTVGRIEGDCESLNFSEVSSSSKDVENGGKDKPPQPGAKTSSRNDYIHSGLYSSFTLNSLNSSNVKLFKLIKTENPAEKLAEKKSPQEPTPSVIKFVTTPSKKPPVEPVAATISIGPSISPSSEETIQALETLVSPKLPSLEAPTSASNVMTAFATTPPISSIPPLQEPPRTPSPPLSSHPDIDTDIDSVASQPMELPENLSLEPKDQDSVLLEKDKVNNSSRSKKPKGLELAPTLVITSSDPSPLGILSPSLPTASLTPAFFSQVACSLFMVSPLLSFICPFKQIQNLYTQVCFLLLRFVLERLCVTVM
# In short: as §1
# [7] = biological target: T4, ETV2 (Homo sapiens, UniProt O00321 1-342); settings: protein: recombinant; tags: N-terminal GST; dsDNA, one strand shown
# T4 sequence: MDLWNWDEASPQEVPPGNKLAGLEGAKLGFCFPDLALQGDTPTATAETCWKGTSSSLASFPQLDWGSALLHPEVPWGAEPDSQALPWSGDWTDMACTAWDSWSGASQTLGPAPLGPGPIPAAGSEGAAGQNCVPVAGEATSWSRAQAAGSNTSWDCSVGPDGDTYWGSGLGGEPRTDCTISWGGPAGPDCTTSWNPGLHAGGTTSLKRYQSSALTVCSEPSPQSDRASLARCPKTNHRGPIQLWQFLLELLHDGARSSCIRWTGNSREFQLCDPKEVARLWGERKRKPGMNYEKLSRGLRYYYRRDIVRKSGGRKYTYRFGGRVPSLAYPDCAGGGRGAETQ
# In short: as §1
# [8] = biological target: T5, ELF3 (Homo sapiens, UniProt P78545 1-371); settings: protein: recombinant; tags: N-terminal GST; dsDNA, one strand shown
# T5 sequence: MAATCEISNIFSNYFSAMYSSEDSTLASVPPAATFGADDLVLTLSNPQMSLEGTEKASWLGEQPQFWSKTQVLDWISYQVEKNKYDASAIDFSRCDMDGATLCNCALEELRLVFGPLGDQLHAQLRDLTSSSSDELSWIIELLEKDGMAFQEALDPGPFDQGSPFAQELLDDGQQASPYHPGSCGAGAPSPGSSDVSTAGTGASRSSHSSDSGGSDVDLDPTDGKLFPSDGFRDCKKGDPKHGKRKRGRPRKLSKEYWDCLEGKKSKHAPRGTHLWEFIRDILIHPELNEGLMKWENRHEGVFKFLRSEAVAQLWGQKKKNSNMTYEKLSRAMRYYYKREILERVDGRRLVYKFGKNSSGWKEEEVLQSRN
# In short: as §1
# [9] = biological target: CRX (Homo sapiens, UniProt O43186 1-299); settings: protein: recombinant; tags: N-terminal GST; dsDNA, one strand shown
# CRX, sequence (O43186 whole entry): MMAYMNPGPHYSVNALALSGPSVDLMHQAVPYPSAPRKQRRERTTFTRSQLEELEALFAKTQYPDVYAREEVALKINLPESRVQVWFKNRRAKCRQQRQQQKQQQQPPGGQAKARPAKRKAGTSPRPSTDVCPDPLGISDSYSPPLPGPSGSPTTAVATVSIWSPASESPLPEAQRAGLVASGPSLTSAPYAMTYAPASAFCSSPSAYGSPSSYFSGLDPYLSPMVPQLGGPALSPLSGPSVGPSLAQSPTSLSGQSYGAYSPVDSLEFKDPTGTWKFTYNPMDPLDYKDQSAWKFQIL
# In short: as §1
# [10] = biological target: ETV1 (Homo sapiens, UniProt P50549 1-477); settings: protein: recombinant; tags: N-terminal GST; dsDNA, one strand shown
# ETV1, sequence (P50549 whole entry): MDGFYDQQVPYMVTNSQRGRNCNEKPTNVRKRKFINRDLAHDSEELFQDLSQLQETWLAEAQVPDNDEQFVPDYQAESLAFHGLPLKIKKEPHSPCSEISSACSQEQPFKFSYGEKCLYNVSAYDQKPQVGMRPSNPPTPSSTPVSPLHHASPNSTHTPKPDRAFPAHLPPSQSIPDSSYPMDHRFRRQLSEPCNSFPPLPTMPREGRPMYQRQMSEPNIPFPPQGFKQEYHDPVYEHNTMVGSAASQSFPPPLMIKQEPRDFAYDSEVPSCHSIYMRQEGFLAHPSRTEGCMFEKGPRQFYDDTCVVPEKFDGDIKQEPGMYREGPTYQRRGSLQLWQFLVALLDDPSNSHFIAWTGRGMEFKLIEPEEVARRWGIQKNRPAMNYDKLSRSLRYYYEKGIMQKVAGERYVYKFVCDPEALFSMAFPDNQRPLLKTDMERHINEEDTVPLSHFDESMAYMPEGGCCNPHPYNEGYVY
# In short: as §1
# [11] = biological target: T6, ERF (Homo sapiens, UniProt P50548 1-548); settings: protein: recombinant; tags: N-terminal GST; dsDNA, one strand shown
# T6 sequence: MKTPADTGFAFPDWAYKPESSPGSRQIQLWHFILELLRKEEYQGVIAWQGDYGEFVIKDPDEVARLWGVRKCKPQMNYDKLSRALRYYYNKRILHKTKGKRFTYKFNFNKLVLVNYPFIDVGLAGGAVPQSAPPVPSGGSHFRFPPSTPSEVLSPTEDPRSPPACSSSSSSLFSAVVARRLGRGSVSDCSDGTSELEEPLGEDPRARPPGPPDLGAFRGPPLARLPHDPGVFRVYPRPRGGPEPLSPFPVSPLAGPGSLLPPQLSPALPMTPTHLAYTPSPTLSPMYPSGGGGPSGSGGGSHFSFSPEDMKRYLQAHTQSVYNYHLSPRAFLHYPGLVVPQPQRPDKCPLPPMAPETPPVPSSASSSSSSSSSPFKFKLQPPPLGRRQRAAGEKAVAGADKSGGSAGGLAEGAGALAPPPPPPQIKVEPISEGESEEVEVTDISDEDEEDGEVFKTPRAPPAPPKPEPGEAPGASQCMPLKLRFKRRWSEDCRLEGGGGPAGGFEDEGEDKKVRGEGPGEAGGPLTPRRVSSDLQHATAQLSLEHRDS
# In short: as §1
# [12] = biological target: T7, ETV3L (Homo sapiens, UniProt Q6ZN32 1-361); settings: protein: recombinant; tags: N-terminal GST; dsDNA, one strand shown
# T7 sequence: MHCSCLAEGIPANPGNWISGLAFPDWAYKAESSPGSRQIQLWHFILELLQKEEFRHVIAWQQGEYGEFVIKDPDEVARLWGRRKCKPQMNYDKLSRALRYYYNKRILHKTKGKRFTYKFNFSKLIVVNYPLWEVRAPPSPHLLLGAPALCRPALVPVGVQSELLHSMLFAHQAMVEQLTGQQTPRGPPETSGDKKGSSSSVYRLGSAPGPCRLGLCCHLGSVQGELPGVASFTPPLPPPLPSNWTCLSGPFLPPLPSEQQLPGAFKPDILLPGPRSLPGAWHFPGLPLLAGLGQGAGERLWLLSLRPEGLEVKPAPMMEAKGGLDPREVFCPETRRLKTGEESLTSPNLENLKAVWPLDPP
# In short: as §1
# [13] = biological target: T8, ETS2 (Homo sapiens, UniProt P15036 1-469); settings: protein: recombinant; tags: N-terminal GST; dsDNA, one strand shown
# T8 sequence: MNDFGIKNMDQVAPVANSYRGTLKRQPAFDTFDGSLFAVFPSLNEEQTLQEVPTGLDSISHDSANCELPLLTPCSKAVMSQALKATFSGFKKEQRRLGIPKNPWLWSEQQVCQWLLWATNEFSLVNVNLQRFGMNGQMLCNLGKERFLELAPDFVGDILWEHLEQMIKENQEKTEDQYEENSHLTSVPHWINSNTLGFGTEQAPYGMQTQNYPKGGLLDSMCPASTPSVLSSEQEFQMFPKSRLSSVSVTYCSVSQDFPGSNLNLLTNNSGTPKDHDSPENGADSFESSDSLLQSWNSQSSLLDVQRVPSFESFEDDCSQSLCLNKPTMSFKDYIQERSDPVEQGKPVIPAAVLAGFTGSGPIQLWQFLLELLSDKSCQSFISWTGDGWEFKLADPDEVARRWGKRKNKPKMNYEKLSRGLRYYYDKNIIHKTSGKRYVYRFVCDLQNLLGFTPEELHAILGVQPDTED
# In short: as §1
# [14] = biological target: T9, SPDEF (Homo sapiens, UniProt O95238 1-335); settings: protein: recombinant; tags: N-terminal GST; dsDNA, one strand shown
# T9 sequence: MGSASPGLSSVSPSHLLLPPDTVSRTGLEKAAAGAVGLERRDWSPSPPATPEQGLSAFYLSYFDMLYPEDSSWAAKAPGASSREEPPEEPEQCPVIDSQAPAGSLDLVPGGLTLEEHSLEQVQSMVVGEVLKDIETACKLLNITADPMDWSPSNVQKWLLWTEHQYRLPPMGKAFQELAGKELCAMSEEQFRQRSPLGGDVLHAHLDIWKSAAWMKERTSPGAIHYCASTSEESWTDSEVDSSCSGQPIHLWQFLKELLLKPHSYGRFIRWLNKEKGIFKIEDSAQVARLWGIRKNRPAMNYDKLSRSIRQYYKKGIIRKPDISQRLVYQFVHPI
# In short: as §1
# [15] = biological target: T10, ETV7 (Homo sapiens, UniProt Q9Y603 1-341); settings: protein: recombinant; tags: N-terminal GST; dsDNA, one strand shown
# T10 sequence: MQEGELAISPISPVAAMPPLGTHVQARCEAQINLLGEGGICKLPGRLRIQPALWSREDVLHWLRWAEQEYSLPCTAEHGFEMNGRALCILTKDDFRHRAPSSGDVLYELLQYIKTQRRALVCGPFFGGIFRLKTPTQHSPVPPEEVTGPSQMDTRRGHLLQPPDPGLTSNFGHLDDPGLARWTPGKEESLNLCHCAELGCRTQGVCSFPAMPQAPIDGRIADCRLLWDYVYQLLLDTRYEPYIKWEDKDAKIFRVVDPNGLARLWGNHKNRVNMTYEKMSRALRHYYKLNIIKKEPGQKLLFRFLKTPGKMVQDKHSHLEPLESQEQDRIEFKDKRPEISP
# In short: as §1
# [16] = biological target: T11, ELF5 (Homo sapiens, UniProt Q9UKW6-2 1-255); settings: protein: recombinant; tags: N-terminal GST; dsDNA, one strand shown
# T11 sequence: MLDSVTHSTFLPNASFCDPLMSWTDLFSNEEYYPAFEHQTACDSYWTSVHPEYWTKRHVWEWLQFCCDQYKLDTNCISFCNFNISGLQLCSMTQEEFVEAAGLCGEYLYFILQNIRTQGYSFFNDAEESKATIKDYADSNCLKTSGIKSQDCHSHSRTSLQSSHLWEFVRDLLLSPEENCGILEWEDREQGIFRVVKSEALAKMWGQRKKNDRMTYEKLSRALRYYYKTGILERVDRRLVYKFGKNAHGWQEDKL
# In short: as §1
# [17] = biological target: T12, ETV3 (Homo sapiens, UniProt P41162-2 1-143); settings: protein: recombinant; tags: N-terminal GST; dsDNA, one strand shown
# T12 sequence: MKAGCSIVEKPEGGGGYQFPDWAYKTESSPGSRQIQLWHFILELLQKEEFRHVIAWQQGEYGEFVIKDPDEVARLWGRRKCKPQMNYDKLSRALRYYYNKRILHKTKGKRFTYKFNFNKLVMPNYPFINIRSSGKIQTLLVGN
# In short: as §1
# [18] = biological target: ETV6 (Homo sapiens, UniProt P41212 1-452); settings: protein: recombinant; tags: N-terminal GST; dsDNA, one strand shown
# ETV6, sequence (P41212 whole entry): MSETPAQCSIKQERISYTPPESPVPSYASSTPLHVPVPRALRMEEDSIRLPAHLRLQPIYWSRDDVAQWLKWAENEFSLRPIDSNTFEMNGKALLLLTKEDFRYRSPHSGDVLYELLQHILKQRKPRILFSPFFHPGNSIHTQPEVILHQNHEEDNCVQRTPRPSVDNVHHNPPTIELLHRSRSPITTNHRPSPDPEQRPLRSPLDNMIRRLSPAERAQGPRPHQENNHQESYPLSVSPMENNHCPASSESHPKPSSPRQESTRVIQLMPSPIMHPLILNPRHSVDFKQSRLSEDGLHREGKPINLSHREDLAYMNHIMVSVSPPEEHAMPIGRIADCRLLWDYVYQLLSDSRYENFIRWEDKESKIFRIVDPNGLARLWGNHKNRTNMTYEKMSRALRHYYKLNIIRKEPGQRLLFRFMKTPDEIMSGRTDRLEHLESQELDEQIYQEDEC
# In short: as §1
sequence,measurement,setting,value
ATTGCA,binding signal,[1],"1.15 fold enrichment (6-mer frequency, TF over GST control)"
same,binding signal,[2],"1.17 fold enrichment (6-mer frequency, TF over GST control)"
same,binding signal,[3],"1.06 fold enrichment (6-mer frequency, TF over GST control)"
same,binding signal,[4],"1.1 fold enrichment (6-mer frequency, TF over GST control)"
same,binding signal,[5],"1.19 fold enrichment (6-mer frequency, TF over GST control)"
same,binding signal,[6],"1.28 fold enrichment (6-mer frequency, TF over GST control)"
same,binding signal,[7],"1.31 fold enrichment (6-mer frequency, TF over GST control)"
same,binding signal,[8],"1.13 fold enrichment (6-mer frequency, TF over GST control)"
same,binding signal,[9],"1.11 fold enrichment (6-mer frequency, TF over GST control)"
same,binding signal,[10],"1.17 fold enrichment (6-mer frequency, TF over GST control)"
same,binding signal,[11],"1.23 fold enrichment (6-mer frequency, TF over GST control)"
same,binding signal,[12],"1.19 fold enrichment (6-mer frequency, TF over GST control)"
same,binding signal,[13],"1.15 fold enrichment (6-mer frequency, TF over GST control)"
same,binding signal,[14],"1.18 fold enrichment (6-mer frequency, TF over GST control)"
same,binding signal,[15],"1.17 fold enrichment (6-mer frequency, TF over GST control)"
same,binding signal,[16],"1.16 fold enrichment (6-mer frequency, TF over GST control)"
same,binding signal,[17],"1.09 fold enrichment (6-mer frequency, TF over GST control)"
same,binding signal,[18],"1.21 fold enrichment (6-mer frequency, TF over GST control)"
